# Laboratory results: the supplement of paper PMC8728848
# Only a selection was taken, and the strongest signals are over-represented in it overall.
# Legend:
# Test in all cases: glycan array binding signal (z-score within array); higher = stronger binding
# Conditions in all cases: glycan notation: IUPAC condensed, linker removed
# [1] = biological target: Fuc(a1-2)Gal(b1-3)GalNAc(b1-3)Gal(a1-4)Gal(b1-4)Glc
# Procedure, shortened: (§1)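 Columns mapping to the same glycan were averaged after glycan names were converted to IUPAC-condensed notation. The data come from 3228 arrays in the Consortium for Functional Glycomics database, limited to those with an available protein sequence. Binding is reported as a within-array Z-score averaged across arrays of one protein sequence and across linkers.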
# [2] = biological target: Fuc(a1-2)Gal(b1-3)[Fuc(a1-4)]GlcNAc(b1-3)[Gal(b1-4)GlcNAc(b1-6)]Gal(b1-4)Glc
# Procedure, shortened: as §1
# [3] = biological target: Fuc(a1-2)Gal(b1-4)[Fuc(a1-3)]GlcNAc(b1-3)GalNAc
# Procedure, shortened: as §1
# [4] = biological target: Fuc(a1-2)[GalNAc(a1-3)]Gal(b1-4)GlcNAc(b1-2)Man(a1-3)[Fuc(a1-2)[GalNAc(a1-3)]Gal(b1-4)GlcNAc(b1-2)Man(a1-6)]Man(b1-4)GlcNAc(b1-4)GlcNAc
# Procedure, shortened: as §1
# [5] = biological target: Fuc(a1-2)[GalNAc(b1-3)]Gal
# Procedure, shortened: as §1
# [6] = biological target: Fuc(a1-3)[Gal(b1-4)]GlcNAc(b1-2)Man(a1-3)[Fuc(a1-3)[Gal(b1-4)]GlcNAc(b1-2)Man(a1-6)]Man(b1-4)GlcNAc(b1-4)GlcNAc
# Procedure, shortened: as §1
# [7] = biological target: Fuc(a1-3)[Gal(b1-4)]GlcNAc(b1-3)GalNAc
# Procedure, shortened: as §1
# [8] = biological target: Gal(a1-3)Gal(b1-3)GlcNAc(b1-2)Man(a1-3)[Gal(a1-3)Gal(b1-3)GlcNAc(b1-2)Man(a1-6)]Man(b1-4)GlcNAc(b1-4)GlcNAc
# Procedure, shortened: as §1
# [9] = biological target: Gal(a1-3)Gal(b1-3)[Fuc(a1-4)]GlcNAc(b1-2)Man(a1-3)[Gal(a1-3)Gal(b1-3)[Fuc(a1-4)]GlcNAc(b1-2)Man(a1-6)]Man(b1-4)GlcNAc(b1-4)GlcNAc
# Procedure, shortened: as §1
# [10] = biological target: Gal(a1-4)Gal(b1-4)GlcNAc
# Procedure, shortened: as §1
# [11] = biological target: Gal(a1-4)Gal(b1-4)GlcNAc(b1-2)Man(a1-3)[Gal(a1-4)Gal(b1-4)GlcNAc(b1-2)Man(a1-6)]Man(b1-4)GlcNAc(b1-4)GlcNAc
# Procedure, shortened: as §1
# [12] = biological target: Gal(a1-4)Gal(b1-4)GlcNAc(b1-3)Gal(b1-4)Glc
# Procedure, shortened: as §1
# [13] = biological target: Gal(b1-3)Gal(b1-4)GlcNAc
# Procedure, shortened: as §1
# [14] = biological target: Gal(b1-3)GlcNAc(b1-3)Gal(b1-3)GlcNAc
# Procedure, shortened: as §1
# [15] = biological target: Gal(b1-3)GlcNAc(b1-3)Gal(b1-4)GlcNAc
# Procedure, shortened: as §1
# [16] = biological target: Gal(b1-3)[Neu5Ac(a2-6)]GalNAc
# Procedure, shortened: as §1
# [17] = biological target: Gal(b1-4)GlcNAc(b1-2)Man(a1-3)[Man(a1-6)]Man(b1-4)GlcNAc(b1-4)GlcNAc
# Procedure, shortened: as §1
# [18] = biological target: Gal(b1-4)GlcNAc(b1-3)[Gal(b1-4)GlcNAc(b1-6)]GalNAc
# Procedure, shortened: as §1
# [19] = biological target: Gal3S(b1-4)Glc
# Procedure, shortened: as §1
# [20] = biological target: GalNAc(b1-3)Gal(a1-4)Gal(b1-4)GlcNAc(b1-3)Gal(b1-4)Glc
# Procedure, shortened: as §1
# [21] = biological target: GalNAc(b1-3)Gal(a1-6)Gal(b1-4)Glc
# Procedure, shortened: as §1
# [22] = biological target: GlcA(b1-3)GlcNAc
# Procedure, shortened: as §1
# [23] = biological target: GlcNAc(a1-4)Gal(b1-4)GlcNAc
# Procedure, shortened: as §1
# [24] = biological target: GlcNAc(a1-4)Gal(b1-4)GlcNAc(b1-3)Gal(b1-4)[Fuc(a1-3)]GlcNAc(b1-3)Gal(b1-4)[Fuc(a1-3)]GlcNAc
# Procedure, shortened: as §1
# [25] = biological target: GlcNAc(b1-2)Man(a1-3)[GlcNAc(b1-2)Man(a1-6)]Man(b1-4)GlcNAc(b1-4)GlcNAc
# Procedure, shortened: as §1
# [26] = biological target: GlcNAc(b1-2)[GlcNAc(b1-4)]Man(a1-3)[GlcNAc(b1-4)][GlcNAc(b1-2)Man(a1-6)]Man(b1-4)GlcNAc(b1-4)GlcNAc
# Procedure, shortened: as §1
# [27] = biological target: GlcNAc(b1-3)Gal(b1-3)GalNAc
# Procedure, shortened: as §1
# [28] = biological target: GlcNAc(b1-3)Gal(b1-4)Glc
# Procedure, shortened: as §1
# [29] = biological target: GlcNAc(b1-3)GalNAc
# Procedure, shortened: as §1
# [30] = biological target: GlcNAc(b1-4)GlcNAc(b1-4)GlcNAc(b1-4)GlcNAc(b1-4)GlcNAc(b1-4)GlcNAc
# Procedure, shortened: as §1
# [31] = biological target: GlcNAc(b1-4)[GlcNAc(b1-6)]GalNAc
# Procedure, shortened: as §1
# [32] = biological target: Neu5Ac(a2-3)Gal(b1-3)GalNAc(b1-3)Gal(a1-4)Gal(b1-4)Glc
# Procedure, shortened: as §1
# [33] = biological target: Neu5Ac(a2-3)Gal(b1-3)GalNAc(b1-4)[Neu5Ac(a2-3)]Gal(b1-4)Glc
# Procedure, shortened: as §1
# [34] = biological target: Neu5Ac(a2-3)Gal(b1-3)GlcNAc(b1-3)Gal(b1-3)GlcNAc
# Procedure, shortened: as §1
# [35] = biological target: Neu5Ac(a2-3)Gal(b1-3)[Fuc(a1-4)]GlcNAc(b1-3)Gal(b1-3)[Fuc(a1-4)]GlcNAc
# Procedure, shortened: as §1
# [36] = biological target: Neu5Ac(a2-3)Gal(b1-4)[Fuc(a1-3)]GlcNAc(b1-3)Gal(b1-4)GlcNAc
# Procedure, shortened: as §1
# [37] = biological target: Neu5Ac(a2-6)Gal(b1-3)GlcNAc(b1-3)[Gal(b1-4)GlcNAc(b1-6)]Gal(b1-4)Glc
# Procedure, shortened: as §1
# [38] = biological target: Neu5Ac(a2-6)Gal(b1-4)GlcNAc(b1-2)Man(a1-3)[GlcNAc(b1-2)Man(a1-6)]Man(b1-4)GlcNAc(b1-4)GlcNAc
# Procedure, shortened: as §1
# [39] = biological target: Neu5Ac(a2-6)Gal(b1-4)GlcNAc(b1-3)GalNAc
# Procedure, shortened: as §1
# [40] = biological target: Neu5Ac9Ac(a2-6)Gal(b1-4)GlcNAc
# Procedure, shortened: as §1
# [41] = biological target: Neu5Gc(a2-3)Gal(b1-4)Glc
# Procedure, shortened: as §1
# [42] = biological target: Neu5Gc(a2-3)Gal(b1-4)GlcNAc
# Procedure, shortened: as §1
# [43] = biological target: Neu5Gc(a2-6)Gal(b1-4)GlcNAc
# Procedure, shortened: as §1
# [44] = biological target: Neu5Gc(a2-6)GalNAc
# Procedure, shortened: as §1
binder,measurement,setting,value
"CwpV (Clostridium difficile), B6EFG6 (protein) MKIPKKIAAMLTVTMIAGSSTAGIASAQTVATNLTGQERYETAVKISQDGWKNADEVVIVNDSSIADALSATPFAKAKNAPILLTSKDKLNDKTKAEIQRLKAKKVYLIGGTSVLSTNIEKEIKDLKISFERISGAERYQTSLELAKKLDAISDVKKIAVVNGEKGLADAVSVGAPAAQNNMPVILADSKNGTAVADKFIKDAGITQSYVVGGESSISEAVKNKLPNSTRLGGTDRNDTNAKVIKEFYKKTDLKNAYVTKDGMNKQDQLIDALAVGVLGAKNQSPVVLVGKNLSASQKSLVNSKSFDKITKVGGNGNETAFNEMKSLQEVKTVEAKTISELKSAIDKATANDVINFKPTSEVKEAFTIQTDKAVTVNLNGTYTKTVTINMPNGDVNNYAKVDDVVIDDVKDGTFVNYGKITNLKVNDKNGAKIENNSKGEIGSLTVASGASQVKVTNGGKITTVTNNSKGTTIDNKGTISSVKGDNSPTISGNSPSSNSSGGSSSSGGSSGGSSGGSSSSKVGQIKFSATDKQIKMASGDKTVDPSDNTYILKLTNGTVKDGDVKANVKVAGLPSGLDYTAVGNRSANTITITVSGTTSQSIQNDLNNVSVLVKAGAVSGTGATDSIANTTFEIKKYVAAPAVGQLTFDATDKQIKMASGDKTVDPSDDTYVLTLTKGTAKDGDIKANVEVTGLPSGLDYTAEGDSSANTITIPVSGTASPAVQTDLDNVSVLVKAGAVSETTATDSAANATFEVKKYVAPAVGQLTFDATDKQIKMASGDKTVDPSDDTYVLTLTKGTAKDGDIKANVEVTGLPSGLDYTAEGDSSANTITITVSGTASQAVQTDLDNVSVLVKAGAVSETTATDSAANATFEVKKYVAPAIGQLTFDATDKQIKMASGDKTVDPSDDTYVLTLTKGTAKDGDIKANVEVTGLPSGLDYTAEGDSSANTITITVSGTASQAVQTDLDNVSVLVKAGAVSETTATDSAANATFEVKKHASDPISTIGKISSGLSSLFNILK",glycan array binding signal (z-score),[1],2.48
same,glycan array binding signal (z-score),[2],0.041
same,glycan array binding signal (z-score),[3],0.596
same,glycan array binding signal (z-score),[4],-0.032
same,glycan array binding signal (z-score),[5],-0.249
same,glycan array binding signal (z-score),[6],-0.175
same,glycan array binding signal (z-score),[7],0.07
same,glycan array binding signal (z-score),[8],0.365
same,glycan array binding signal (z-score),[9],0.538
same,glycan array binding signal (z-score),[10],2.24
same,glycan array binding signal (z-score),[11],9.72
same,glycan array binding signal (z-score),[12],2.79
same,glycan array binding signal (z-score),[13],-0.025
same,glycan array binding signal (z-score),[14],-0.249
same,glycan array binding signal (z-score),[15],0.622
same,glycan array binding signal (z-score),[16],-0.248
same,glycan array binding signal (z-score),[17],-0.26
same,glycan array binding signal (z-score),[18],-0.34
same,glycan array binding signal (z-score),[19],-0.29
same,glycan array binding signal (z-score),[20],6.4
same,glycan array binding signal (z-score),[21],2.68
same,glycan array binding signal (z-score),[22],8.78
same,glycan array binding signal (z-score),[23],-0.192
same,glycan array binding signal (z-score),[24],0.469
same,glycan array binding signal (z-score),[25],-0.124
same,glycan array binding signal (z-score),[26],-0.317
same,glycan array binding signal (z-score),[27],-0.217
same,glycan array binding signal (z-score),[28],-0.297
same,glycan array binding signal (z-score),[29],-0.322
same,glycan array binding signal (z-score),[30],1.05
same,glycan array binding signal (z-score),[31],-0.284
same,glycan array binding signal (z-score),[32],11.2
same,glycan array binding signal (z-score),[33],-0.101
same,glycan array binding signal (z-score),[34],-0.328
same,glycan array binding signal (z-score),[35],0.484
same,glycan array binding signal (z-score),[36],0.368
same,glycan array binding signal (z-score),[37],-0.21
same,glycan array binding signal (z-score),[38],-0.249
same,glycan array binding signal (z-score),[39],0.056
same,glycan array binding signal (z-score),[40],-0.322
same,glycan array binding signal (z-score),[41],-0.229
same,glycan array binding signal (z-score),[42],-0.046
same,glycan array binding signal (z-score),[43],-0.292
same,glycan array binding signal (z-score),[44],-0.29
